{
  "source": "PubChem BioAssay (EPA / NIEHS)",
  "note": "The source made the active and inactive calls. The calls were made as follows: active = hit-call score of the fitted dose curve at least 0.9, where 1 is the maximum; inactive = score below 0.9.",
  "data": [
    {"read-out": "not listed separately", "assay": "CEETOX_H295R_TESTO: CeeTox H295R High-throughput Steroidogenesis Assay for Testosterone (TESTO) (AID 2283457);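 as to AC50: cells exposed to chemicals for 48 h before medium collection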", "conditions": "actives raise or lower the signal", "in_short": "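Steroidogenesis in H295R cells following OECD 456 with minor changes; 48 h exposure. Medium testosterone by HPLC-MS/MS, DMSO as baseline, with MTT viability run in parallel.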", "values": [
      {"molecule": "CNC(=O)Oc1cccc2c1OC(C)(C)C2", "outcome": "inactive"},
      {"molecule": "CC(C)N(Cc1ccccc1)C(=O)C(C)(C)C", "outcome": "inactive"},
      {"molecule": "CC(C)(O)c1cnn2c(-c3ccc(F)c(-c4c(F)cccc4C#N)c3)cnc2n1", "outcome": "inactive"},
      {"molecule": "Nc1ccc(Cl)cc1N", "outcome": "inactive"},
      {"molecule": "Cc1cc(N=Nc2ccccc2C)ccc1N", "outcome": "inactive"},
      {"molecule": "C[C@]12C=CC3=C4CCC(=O)C=C4CC[C@H]3[C@@H]1CC[C@@H]2O", "AC50": "83 µM (active)"},
      {"molecule": "O=C(Nc1ccccc1)c1ccccc1I", "outcome": "inactive"}
    ]},
    {"read-out": "growth arrest and DNA damage 45 (GADD45A), GADD45A (gene 1647)", "assay": "LTEA_HepaRG_GADD45A: Life Technologies and Expression Analysis (LTEA) Assay for growth arrest and DNA damage 45 (GADD45A) using HepaRG (AID 2283458)", "conditions": "mRNA level, 48 h; actives raise or lower the signal", "in_short": "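Cells plated and cultured 48 h, switched to serum-free induction medium, then dosed for 48 h (100 uM top, half-log dilutions, 0.5% DMSO). RNA was isolated and transcript measured by Fluidigm qRT-PCR.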", "values": [
      {"molecule": "CNC(=O)Oc1cccc2c1OC(C)(C)C2", "AC50": "0.0409 µM (active)"},
      {"molecule": "CCCCCOC(=O)c1ccccc1C(=O)OCCCCC", "outcome": "inactive"},
      {"molecule": "CC(C)N(Cc1ccccc1)C(=O)C(C)(C)C", "outcome": "inactive"},
      {"molecule": "COP(=S)(OC)SCN1C(=O)c2ccccc2C1=O", "outcome": "inactive"},
      {"molecule": "CC(C)(O)c1cnn2c(-c3ccc(F)c(-c4c(F)cccc4C#N)c3)cnc2n1", "outcome": "inactive"},
      {"molecule": "Nc1ccc(Oc2ccc(N)cc2)cc1", "outcome": "inactive"},
      {"molecule": "Nc1ccc(Cl)cc1N", "AC50": "13.3 µM (active)"},
      {"molecule": "Oc1ccc2ccc3cccc4ccc1c2c34", "outcome": "inactive"},
      {"molecule": "Cn1cc(-c2ccccc2)c(=O)c(-c2cccc(C(F)(F)F)c2)c1", "outcome": "inactive"},
      {"molecule": "Cc1cc(N=Nc2ccccc2C)ccc1N", "AC50": "3.52 µM (active)"},
      {"molecule": "C[C@]12C=CC3=C4CCC(=O)C=C4CC[C@H]3[C@@H]1CC[C@@H]2O", "outcome": "inactive"},
      {"molecule": "O=C(Nc1ccccc1)c1ccccc1I", "outcome": "inactive"},
      {"molecule": "CC(C)(C)C(O)(CCc1ccc(Cl)cc1)Cn1cncn1", "note": "(configuration not stated)", "outcome": "inactive"},
      {"molecule": "CCOc1cccc(C2(N3CCN(c4ccccc4)CC3)CCC(C)CC2)c1", "note": "(configuration not stated)", "outcome": "inactive"},
      {"molecule": "CCCCCCCCCCCCCN1CC(C)OC(C)C1", "note": "(configuration not stated)", "outcome": "inactive"},
      {"molecule": "CCC(C)c1ccc(O)cc1", "note": "(configuration not stated)", "outcome": "inactive"},
      {"molecule": "N#CC(Br)(Br)C(N)=O", "outcome": "inactive"},
      {"molecule": "c1ccc(NNc2ccccc2)cc1", "outcome": "inactive"},
      {"molecule": "Nc1ccc(N=Nc2ccccc2)cc1", "outcome": "inactive"},
      {"molecule": "Cc1ccc(N)c(N)c1", "outcome": "inactive"},
      {"molecule": "O=P(OCCCl)(OCCCl)OCCCl", "outcome": "inactive"},
      {"molecule": "O=C(Oc1ccc(Br)cc1)N1CCN2CCC1CC2", "outcome": "inactive"},
      {"molecule": "Nc1ccc(Cc2ccc(N)cc2)cc1", "outcome": "inactive"},
      {"molecule": "Cc1ccc(N=C=O)cc1N=C=O", "outcome": "inactive"},
      {"molecule": "Cc1cccc(N)c1N", "outcome": "inactive"},
      {"molecule": "[As]#[In]", "outcome": "inactive"},
      {"molecule": "O=[N+]([O-])c1ccc(Oc2ccc(Cl)cc2Cl)cc1", "outcome": "inactive"}
    ]},
    {"read-out": "Forkhead box O3 (FOXO3), FOXO3 (gene 2309)", "assay": "LTEA_HepaRG_FOXO3: Life Technologies and Expression Analysis (LTEA) Assay for Forkhead box O3 (FOXO3) using HepaRG (AID 2283459)", "conditions": "mRNA level, 48 h; actives raise or lower the signal", "in_short": "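Differentiated human HepaRG cells, 48 h post-plating, exposed in duplicate for 48 h in serum-free induction medium; 8-point half-log series from 100 uM in 0.5% DMSO. FOXO3 mRNA by TaqMan qRT-PCR, normalized to ACTB/GAPDH/POLR2A; bidirectional fit versus DMSO.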", "values": [
      {"molecule": "CNC(=O)Oc1cccc2c1OC(C)(C)C2", "outcome": "inactive"},
      {"molecule": "CCCCCOC(=O)c1ccccc1C(=O)OCCCCC", "outcome": "inactive"},
      {"molecule": "CC(C)N(Cc1ccccc1)C(=O)C(C)(C)C", "outcome": "inactive"},
      {"molecule": "COP(=S)(OC)SCN1C(=O)c2ccccc2C1=O", "outcome": "inactive"},
      {"molecule": "CC(C)(O)c1cnn2c(-c3ccc(F)c(-c4c(F)cccc4C#N)c3)cnc2n1", "outcome": "inactive"},
      {"molecule": "Nc1ccc(Oc2ccc(N)cc2)cc1", "outcome": "inactive"},
      {"molecule": "Nc1ccc(Cl)cc1N", "AC50": "21.5 µM (active)"},
      {"molecule": "Oc1ccc2ccc3cccc4ccc1c2c34", "outcome": "inactive"},
      {"molecule": "Cn1cc(-c2ccccc2)c(=O)c(-c2cccc(C(F)(F)F)c2)c1", "outcome": "inactive"},
      {"molecule": "Cc1cc(N=Nc2ccccc2C)ccc1N", "AC50": "5.56 µM (active)"},
      {"molecule": "C[C@]12C=CC3=C4CCC(=O)C=C4CC[C@H]3[C@@H]1CC[C@@H]2O", "outcome": "inactive"},
      {"molecule": "O=C(Nc1ccccc1)c1ccccc1I", "AC50": "14.6 µM (active)"},
      {"molecule": "CC(C)(C)C(O)(CCc1ccc(Cl)cc1)Cn1cncn1", "note": "(configuration not stated)", "outcome": "inactive"},
      {"molecule": "CCOc1cccc(C2(N3CCN(c4ccccc4)CC3)CCC(C)CC2)c1", "note": "(configuration not stated)", "outcome": "inactive"},
      {"molecule": "CCCCCCCCCCCCCN1CC(C)OC(C)C1", "note": "(configuration not stated)", "outcome": "inactive"},
      {"molecule": "CCC(C)c1ccc(O)cc1", "note": "(configuration not stated)", "outcome": "inactive"},
      {"molecule": "N#CC(Br)(Br)C(N)=O", "outcome": "inactive"},
      {"molecule": "c1ccc(NNc2ccccc2)cc1", "outcome": "inactive"},
      {"molecule": "Nc1ccc(N=Nc2ccccc2)cc1", "AC50": "18.4 µM (active)"},
      {"molecule": "Cc1ccc(N)c(N)c1", "outcome": "inactive"},
      {"molecule": "O=P(OCCCl)(OCCCl)OCCCl", "outcome": "inactive"},
      {"molecule": "O=C(Oc1ccc(Br)cc1)N1CCN2CCC1CC2", "outcome": "inactive"},
      {"molecule": "Nc1ccc(Cc2ccc(N)cc2)cc1", "outcome": "inactive"},
      {"molecule": "Cc1ccc(N=C=O)cc1N=C=O", "outcome": "inactive"},
      {"molecule": "Cc1cccc(N)c1N", "AC50": "50 µM (active)"},
      {"molecule": "[As]#[In]", "outcome": "inactive"},
      {"molecule": "O=[N+]([O-])c1ccc(Oc2ccc(Cl)cc2Cl)cc1", "outcome": "inactive"}
    ]},
    {"read-out": "ABC Transporter (ABCB1), ABCB1 (gene 5243)", "assay": "LTEA_HepaRG_ABCB1: Life Technologies and Expression Analysis (LTEA) Assay for ABC Transporter (ABCB1) using HepaRG (AID 2283460)", "conditions": "mRNA level, 48 h; actives raise or lower the signal", "in_short": "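HepaRG cells exposed in duplicate for 48 h in serum-free induction medium to eight half-log concentrations up to 100 uM in 0.5% DMSO. ABCB1 mRNA quantified by qRT-PCR, normalised to ACTB, GAPDH and POLR2A; fitted bidirectionally versus DMSO.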", "values": [
      {"molecule": "CNC(=O)Oc1cccc2c1OC(C)(C)C2", "outcome": "inactive"},
      {"molecule": "CCCCCOC(=O)c1ccccc1C(=O)OCCCCC", "outcome": "inactive"},
      {"molecule": "CC(C)N(Cc1ccccc1)C(=O)C(C)(C)C", "outcome": "inactive"},
      {"molecule": "COP(=S)(OC)SCN1C(=O)c2ccccc2C1=O", "outcome": "inactive"},
      {"molecule": "CC(C)(O)c1cnn2c(-c3ccc(F)c(-c4c(F)cccc4C#N)c3)cnc2n1", "AC50": "0.438 µM (active)"},
      {"molecule": "Nc1ccc(Oc2ccc(N)cc2)cc1", "outcome": "inactive"},
      {"molecule": "Nc1ccc(Cl)cc1N", "AC50": "19.6 µM (active)"},
      {"molecule": "Oc1ccc2ccc3cccc4ccc1c2c34", "outcome": "inactive"},
      {"molecule": "Cn1cc(-c2ccccc2)c(=O)c(-c2cccc(C(F)(F)F)c2)c1", "AC50": "7.25 µM (active)"},
      {"molecule": "Cc1cc(N=Nc2ccccc2C)ccc1N", "AC50": "5.45 µM (active)"},
      {"molecule": "C[C@]12C=CC3=C4CCC(=O)C=C4CC[C@H]3[C@@H]1CC[C@@H]2O", "outcome": "inactive"},
      {"molecule": "O=C(Nc1ccccc1)c1ccccc1I", "outcome": "inactive"},
      {"molecule": "CC(C)(C)C(O)(CCc1ccc(Cl)cc1)Cn1cncn1", "note": "(configuration not stated)", "AC50": "3.45 µM (active)"},
      {"molecule": "CCOc1cccc(C2(N3CCN(c4ccccc4)CC3)CCC(C)CC2)c1", "note": "(configuration not stated)", "outcome": "inactive"},
      {"molecule": "CCCCCCCCCCCCCN1CC(C)OC(C)C1", "note": "(configuration not stated)", "outcome": "inactive"},
      {"molecule": "CCC(C)c1ccc(O)cc1", "note": "(configuration not stated)", "outcome": "inactive"},
      {"molecule": "N#CC(Br)(Br)C(N)=O", "outcome": "inactive"},
      {"molecule": "c1ccc(NNc2ccccc2)cc1", "outcome": "inactive"},
      {"molecule": "Nc1ccc(N=Nc2ccccc2)cc1", "AC50": "15.5 µM (active)"},
      {"molecule": "Cc1ccc(N)c(N)c1", "outcome": "inactive"},
      {"molecule": "O=P(OCCCl)(OCCCl)OCCCl", "outcome": "inactive"},
      {"molecule": "O=C(Oc1ccc(Br)cc1)N1CCN2CCC1CC2", "outcome": "inactive"},
      {"molecule": "Nc1ccc(Cc2ccc(N)cc2)cc1", "outcome": "inactive"},
      {"molecule": "Cc1ccc(N=C=O)cc1N=C=O", "outcome": "inactive"},
      {"molecule": "Cc1cccc(N)c1N", "outcome": "inactive"},
      {"molecule": "[As]#[In]", "outcome": "inactive"}
    ]}
  ]
}
